# According to PubChem BioAssay AID1650 (Southern Research Specialized Biocontainment Screening …, 2009):
# Measured potencies and affinities stand elsewhere. Activity calls are given as the source filed them. No rule for the calls is given here.
# Experiment: mammalian cell viability reduction – secondary assay, cytotoxicity control for West Nile virus antiviral project, dose response (AID 1650)
# Settings: Mammalian host cell viability, cytotoxicity counter-screen; series mostly up to 10 µM
row,Structure (SMILES),outcome
1,CN(C)CCNc1ncnc2c1sc1nc(-c3ccccc3)c3c(c12)CCCC3,inactive
2,CN(C)CCCN(C(=O)c1ccc2c(c1)CCCC2)c1nc2ccc(F)cc2s1,inactive
3,CN1CCN(c2ccc(NC(=O)c3ccc(-c4cccc([N+](=O)[O-])c4)o3)cc2)CC1,inactive
4,CC(C)n1cc(CN2CCCC(C(=O)Nc3cccc(-c4cc5ccccc5[nH]4)c3)C2)cn1 (centres undefined),inactive
5,Cc1ccc2oc(=O)c3cc(C(=O)NCCCN4CC(C)CC(C)C4)sc3c2c1 (centres undefined),inactive
6,O=C(Nc1ccc(F)c(Cl)c1)Nc1ccc(Cl)cn1,inactive
7,CCN(CC)CCOC(=O)c1ccc(NC(=O)CCCN2C(=O)S/C(=C/c3ccc(OC)cc3)C2=S)cc1,inactive
8,COc1cc(CNC(C)(C)CO)ccc1OCC(=O)Nc1ccc(Br)cc1,inactive
9,COC(=O)C1(O)CC(C(C)C)=NN1C(=O)c1ccc(Cl)cc1 (centres undefined),inactive
10,O=C1OC(N2CCN(Cc3ccccc3)CC2)c2ccccc21 (centres undefined),inactive
11,CCOC(=O)c1c2c(n(C)c1COC)C(=O)C(=O)c1ccc(Br)cc1-2,inactive
12,COc1ccc(-c2csc(NC3OC(=O)c4ccccc43)n2)cc1 (centres undefined),inactive
13,O=C(Nc1ccc(-n2ccc(C(F)(F)F)n2)cc1)Nc1cccc(Cl)c1,inactive
14,CCC(C)c1ccccc1NC(=O)COC(=O)c1ccc2[nH]c3c(c2c1)CCCC3 (centres undefined),inactive
15,CCOc1ccc2nc(N3CCCC(C(=O)NCCCN4C(C)CCCC4C)C3)sc2c1 (centres undefined),inactive
16,CN(C)Cc1c(C(=O)N/N=C/c2cccc(OCc3c(F)cccc3Cl)c2)nnn1-c1nonc1N,inactive
17,CCCCOC(=O)Cn1c2ccc(OC)cc2c2nc3ccccc3nc21,inactive
18,CCOC(=O)c1nn(-c2ccccc2)c2nc(-c3ccc(OC)cc3)c(C#N)c(=O)n12,inactive
19,COc1ccc(CN2[C@@H](CC(C)=O)c3ccc(/C=C/C(C)=O)cc3S2(=O)=O)cc1,inactive
20,COc1ccc(NC(=S)Nc2ccc3nsnc3c2)cc1,inactive
21,CC1CCCN(Cc2c(O)ccc3c(=O)c(-c4nc5ccccc5s4)c(N)oc23)C1 (centres undefined),inactive
22,CN(C)CCCNC(=S)N1CCN(c2nc(-c3ccccc3)cs2)CC1,inactive
23,Cc1ccc(NC(=S)N(CCCN2CCCC2)Cc2cccn2Cc2ccc(Cl)cc2)cc1C,inactive
24,CCc1ccc2nc(N(CCCN(C)C)C(=O)c3ccc4c(c3)OCCO4)sc2c1,inactive
